Measured values reported in the supplement of paper PMC6555819.

What was measured:
Assay in all cases: PBM binding z-score (relative to random genomic background probes); higher = stronger binding; sequences stand for … in GC…GCGATTGACAGCGTAGAATGAAGG
[1] = tested on: FXR:RXRa (NR concentration 270 nM, RXRa partner concentration 90 nM)
Procedure, shortened: (§1)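 The probes on custom Agilent 4×180K protein-binding microarrays were double-stranded, with 34-nt variable regions bearing direct-repeat seeds, single-nucleotide variants, half-site ablations and random human genomic background sequences. Incubation lasted 1 h with ligand-free nuclear receptor dimers in PBS pH 7.4, 2% milk, 0.02% Triton X-100, 1 mM DTT, 0.2 mg/mL BSA and 0.4 mg/ml salmon testes DNA. Antibodies against each partner (one per run) detected bound dimers, and fluorescence scans were regression-normalized. Binding z-scores take the random background probes as reference.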

[2] = tested on: LXRa:RXRa (NR concentration 270 nM, RXRa partner concentration 90 nM)
Procedure, shortened: as §1

[3] = tested on: LXRa homodimer (NR concentration 270 nM)
Procedure, shortened: as §1

[4] = tested on: LXRb:RXRa (NR concentration 270 nM, RXRa partner concentration 90 nM)
Procedure, shortened: as §1

[5] = tested on: LXRb homodimer (NR concentration 270 nM)
Procedure, shortened: as §1

[6] = tested on: PPARa:RXRa (NR concentration 270 nM, RXRa partner concentration 90 nM)
Procedure, shortened: as §1

[7] = tested on: PPARg:RXRa (NR concentration 180 nM, RXRa partner concentration 90 nM)
Procedure, shortened: as §1

[8] = tested on: PPARg:RXRa 270nM:90nM, anti-RXR (NR concentration 270 nM, RXRa partner concentration 90 nM)
Procedure, shortened: as §1

[9] = tested on: PPARg:RXRa 30nM:10nM, anti-RXR (NR concentration 30 nM, RXRa partner concentration 10 nM)
Procedure, shortened: as §1

[10] = tested on: PPARg:RXRa 90nM:30nM, anti-RXR (NR concentration 90 nM, RXRa partner concentration 30 nM)
Procedure, shortened: as §1

Sequence | PBM binding z-score [1] | PBM binding z-score [2] | PBM binding z-score [3] | PBM binding z-score [4] | PBM binding z-score [5] | PBM binding z-score [6] | PBM binding z-score [7] | PBM binding z-score [8] | PBM binding z-score [9] | PBM binding z-score [10]
CGTCCAAGGTCAAGGACAGTGAAAGAGACTCGAA | 6.84 | 4.98 | 0.198 | 3.81 | 0.401 | 5.57 | 5.12 | 5.16 | 1.84 | 3.73
CCGACTGGGGCAGAAAGGATACCATACCATCCGG | -0.81 | -0.88 | -0.438 | -0.926 | -1.2 | -0.597 | 0.937 | -0.0255 | -0.593 | -0.344
GCTCGGAGGACAAGGTCAGAGATTTGTCCGTAGA | 1.22 | 1.62 | -0.347 | 1.2 | -0.658 | 2.13 | 0.719 | 1.53 | -0.349 | 0.587
CGTCCAAGGCCAAAGGTCAGTGAAGAGATGACGG | 4.06 | 3.48 | 0.794 | 3.05 | -0.142 | 5.2 | 7.29 | 6.97 | 5.65 | 7.26
AGTCAAAGTTCATCTAGGTAACTTAAGATATGCT | 6.76 | 6.19 | 5.17 | 3.8 | 1.81 | 4.6 | 6.6 | 6.26 | 2.93 | 5.64
GCTAGCAGGCCATCTGGGTCACTCAATGACGGGC | 0.0876 | -0.178 | -0.882 | -0.232 | -0.896 | 1.7 | 1.31 | 1.36 | -0.319 | 0.57
AGAATGATGTTATACGTAGATCAGGGAAGAAAGT | -0.301 | -0.398 | -0.0367 | -0.288 | -0.0572 | -0.192 | 0.88 | -0.156 | 0.198 | -0.0681
ACTCGTAGGACAAAGGTCAGAGCTACGCCAGTGA | 3.9 | 4.29 | 1.39 | 3.3 | 0.607 | 5.11 | 7.99 | 7.75 | 6.47 | 8.26
TCTTGTAGCTCAAAGGTTAAGAAAGCCGAAGCCT | 0.766 | 1.08 | -0.349 | 1.32 | -0.747 | 3.36 | 4.77 | 6.09 | 4.64 | 6.1
TAGCTTAGGTCATGCGGGCCAGTATAGTGTCGGC | 4.63 | 3.38 | 0.514 | 1.93 | 0.519 | 3.57 | 1.32 | 1.95 | 0.0747 | 0.973
TCTCGGAGGACACGAAGGACAGAGCTTTCCAGAG | 0.358 | -0.306 | -0.452 | -0.355 | -1.07 | -0.0833 | 0.271 | 0.836 | 2.13 | 1.3
AGTGAAAGTTCATCTAGGTAACGTAAGATATGCT | 5.95 | 5.92 | 5.06 | 3.56 | 1.86 | 4.52 | 5.39 | 5.5 | 2.65 | 4.84
TCTTGTAGATCGGCAGGTTAAGAAAGCTGGCCAA | 0.24 | 0.472 | -0.48 | 0.25 | -0.432 | 0.736 | -0.656 | 1.28 | 2.42 | 2.02
TCTTGTAGATCAAGCCGGTTAAGAAAGCCTGAGT | 0.845 | 0.416 | -0.282 | 0.245 | -0.0874 | 0.538 | -0.597 | 1.31 | 2.88 | 1.97
CGAACTATGTCAGAACAGGACAGTGAAGGATGAT | 0.0056 | -0.347 | -0.162 | -0.473 | 0.636 | 0.0465 | 0.811 | 0.229 | 0.135 | -0.000779
GATACAGGGTCAAGGCCAGACTACGCGTATTGAT | 6.8 | 3.95 | 0.21 | 3.72 | -0.0563 | 5.69 | 6.16 | 5.88 | 2.85 | 4.87
CCTACTGGGCCATTCAGAGGTGATTGATCATATG | -0.00465 | 0.0536 | -0.239 | -0.138 | -0.593 | 0.81 | 0.504 | 0.898 | -0.276 | 0.119
CCTTACGGGTCAAGGTTATAGCGCGGGTGGTACG | 5.55 | 3.66 | 0.129 | 2.75 | 0.134 | 5.04 | 4.54 | 4.41 | 1.73 | 3.35
TTACCAAGGTGAGCTCAGGTCGTTGATCCAACTC | 1.26 | 0.561 | -0.29 | 0.42 | -1.08 | 0.894 | -0.199 | 0.203 | -0.185 | -0.151
TCGTGTAGATCAGCAGGTTAAGAAAGCTGGCCAA | -0.188 | 0.0517 | -0.312 | 0.0213 | -0.844 | 0.437 | -0.564 | 0.79 | 1.98 | 1.42
GCTGCTAGGTCAGATTGGTCAGCTAACGGGTACG | 1.36 | 0.957 | -0.166 | 0.562 | -0.238 | 1.68 | 0.672 | 0.718 | -0.273 | 0.427
GCGACTGGGGAAAAGCAGGTTACCATAAGGTTGG | -0.282 | -0.412 | -0.496 | 0.0547 | -1.04 | 0.442 | 0.406 | 0.154 | -0.554 | 0.0241
TCATAGAGGTAAAGGTGAAAGTCGAACGATATGA | 1.13 | 1.35 | -0.575 | 1.3 | -0.862 | 3.63 | 3.74 | 5.04 | 3.97 | 4.88
TAGCCTAGGTCATGCGGGCCTGTATAGTGTCGGC | 3.73 | 3.24 | 0.135 | 1.6 | -0.428 | 3.27 | 1.91 | 2.39 | 0.161 | 1.45
